# Compounds with a hit are over-represented: about 3.6% of the library has one in this group of screens.
# A3A deaminase = human APOBEC3A DNA deaminase inhibition | P31941 | recombinant A3A, FAM/TAMRA ssDNA deamination fluorescence | inhibition, % at 20 µM | actives 0.41% (n = 330,000);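 active = at least 40% inhibition at 20 µM here, with at most 30% in a related deaminase screen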;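 note: plate controls were A3A with DMSO for no effect and wells lacking A3A enzyme for full effect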
# Target sequence (P31941 whole entry, looked up): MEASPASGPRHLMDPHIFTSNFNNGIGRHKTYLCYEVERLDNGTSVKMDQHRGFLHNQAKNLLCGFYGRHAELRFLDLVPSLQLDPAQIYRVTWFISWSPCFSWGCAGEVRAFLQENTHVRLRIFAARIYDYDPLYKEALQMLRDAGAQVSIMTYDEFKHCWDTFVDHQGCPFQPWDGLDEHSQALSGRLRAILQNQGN
# esBAF inh = blocks esBAF chromatin remodeling in mouse ES cells; Bmi1-luciferase knock-in reporter, 24 h; 100% = twice the neutral-well signal; reporter increase, % at 12.5 µM; actives 2% (n = 350,000); in the data active = activation above about 40%; inconclusive = no clear call, values can overlap the other calls;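 note: 0% = median of the plate's neutral control wells and 100% = double that signal; a rise in the Bmi1 reporter signal indicates esBAF inhibition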
# MITF TRPM1 HTS = activators of MITF-driven TRPM1 promoter activity in SK-MEL-5 cells | SK-MEL-5 TRPM1-promoter luciferase, 24 h; % of positive control, neutral wells = 0 | activation, % at 12.5 µM | actives 0.75% (n = 300,000);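 active = mean activation of at least 80% with every replicate also reaching 80%; inconclusive = mean reaches 80% but some replicate falls short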;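 note: 0% = neutral control wells and 100% = parthenolide positive control wells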
# APOBEC3G inh = blocks human APOBEC3G single-stranded DNA deamination; inhibition, % at 20 µM; recombinant A3G, ssDNA deamination FAM/TAMRA fluorescence; Q9HC16; actives 0.28% (n = 330,000);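 active = inhibition of at least 40% at 20 µM, with no more than 30% in the related APOBEC3A deaminase screen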;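 note: plate controls were DMSO wells with A3G for no effect and wells lacking A3G enzyme for full effect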
# Target sequence (Q9HC16 whole entry, looked up): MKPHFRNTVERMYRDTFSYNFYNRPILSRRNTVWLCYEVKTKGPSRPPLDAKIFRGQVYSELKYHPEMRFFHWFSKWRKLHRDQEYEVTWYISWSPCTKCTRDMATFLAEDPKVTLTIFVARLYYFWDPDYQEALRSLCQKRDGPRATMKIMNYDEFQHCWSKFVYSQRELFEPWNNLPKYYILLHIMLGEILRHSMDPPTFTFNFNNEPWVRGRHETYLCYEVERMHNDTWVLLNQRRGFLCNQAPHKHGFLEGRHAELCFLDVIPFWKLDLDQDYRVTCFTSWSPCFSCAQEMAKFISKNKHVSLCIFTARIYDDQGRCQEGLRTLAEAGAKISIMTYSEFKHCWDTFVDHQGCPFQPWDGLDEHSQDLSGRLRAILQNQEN
# Wnt act = activates Wnt/beta-catenin signaling in a reporter cell assay; actives 1.2% (n = 300,000); activator, plate reader; AID 743398; activation, % at 9.35 µM; in the data active = activation above about 30%, passing the limit was not always enough; inconclusive = no clear call, values can overlap the other calls;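 note: 0% = neutral control wells and 100% = positive control wells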
# PHOSPHO1 block = PHOSPHO1 (human) inhibition; recombinant PHOSPHO1, absorbance phosphatase assay; inhibition, % at 13.3 µM; actives 1.1% (n = 290,000); AID 1565; in the data active = inhibition above about 60%
# * marks the source's active call; other numbers are inactive results; ? = inconclusive; . = no result shown.
SMILES,A3A deaminase,esBAF inh,MITF TRPM1 HTS,APOBEC3G inh,Wnt act,PHOSPHO1 block
CNC[C@@H]1OCCCC[C@@H](C)Oc2ccc(NS(C)(=O)=O)cc2C(=O)N([C@@H](C)CO)C[C@H]1C,.,-2,.,.,.,.
CC(C)(C)CC(=O)NC(=S)N1CCCCCC1,0,.,6,-7,.,69*
CO[C@H]1CN(C)C(=O)c2ccc(NS(=O)(=O)CC(F)(F)F)cc2OC[C@@H](C)N(CC2CCCCC2)C[C@H]1C,.,-1,.,.,.,.
CNC(=O)c1c(Cl)cnn1-c1ccc(C)cc1,3,.,56,-2,12,28
COc1ccc(/C=C/C(=O)c2cc3c(cc2N)OCO3)cc1,2,.,57,1,52*,9
C[C@H](CO)N1C[C@H](C)[C@@H](CN(C)C(=O)CN(C)C)Oc2cc(C#CC(C)(C)O)ccc2S1(=O)=O,.,3,.,.,.,.
COc1ccc(/C=C2\CCn3c2nc2cc(C(=O)O)ccc2c3=O)cc1OC,11,2,15,-1,-1,4
N#Cc1ccc(COC(=O)CSc2nnc(C3CCCCC3)n2N)cc1,3,1,-4,-3,-5,33
COc1ccc(/C=C2\CCn3c2nc2ccccc2c3=O)cc1OC,-4,43*,94*,-3,.,45
CN1c2ccccc2C(C)(C)C12CCCC(=O)N2 (stereo not given),-22,.,-7,1,.,87*
Cn1nc(-c2ccc(Cl)cc2)cc1NC(=O)CC(C)(C)CC(=O)O,7,.,.,2,41*,20
C[C@H]1CCCCO[C@H](CN(C)C(=O)CCCN(C)C)[C@@H](C)CN([C@@H](C)CO)C(=O)c2cc(NC(=O)Cc3ccccc3)ccc2O1,.,-10,.,.,.,.
C[C@@H]1CN([C@H](C)CO)C(=O)c2cc(NC(=O)C3CCCCC3)ccc2O[C@@H](C)CCCCO[C@@H]1CN(C)Cc1ccc(C(F)(F)F)cc1,.,2,.,.,.,.
O=C(N/N=C/c1c[nH]c2ccccc12)c1ccc2c(c1)OCCO2,-3,51*,.,-4,2,44
C=CCn1c(SCC(=O)NCC)nnc1-c1cc2c(s1)CCC(CC)C2 (stereo not given),-2,46*,38,-1,-3,-3
COc1ccc(S(=O)(=O)N(C)C[C@@H]2OCCCC[C@H](C)Oc3ccc(NS(=O)(=O)c4cn(C)cn4)cc3C(=O)N([C@@H](C)CO)C[C@@H]2C)cc1,.,2,.,.,.,.
CCC(=O)N(C)C[C@@H]1Oc2cc(C3=CCCC3)ccc2S(=O)(=O)N([C@@H](C)CO)C[C@@H]1C,.,9,.,.,.,.
COc1ccc(NC(=S)Nc2ncccc2C)cc1OC,-2,.,64,-4,15,13
CCc1ccc(C(=O)CCC(=O)Nc2ccc(OC)c(S(=O)(=O)N3CCCCC3)c2)cc1,-1,8,-6,0,56*,.
O=C(C[C@@H]1CC[C@@H](NC(=O)C2CCC2)[C@H](CO)O1)NC1CCCCC1,.,3,.,.,.,.
CN(C)c1ccc(C#Cc2ccc3cc(CCCO)oc(=O)c3c2)cc1,-1,57*,93*,-8,?,.
COc1ccc2oc(C(=O)N3CCN(S(=O)(=O)c4c(C)c(C)cc(C)c4C)CC3)c(C)c2c1,.,51*,.,.,-3,.
O=C(COC(=O)c1cccs1)c1ccc2ccccc2c1,2,42*,.,0,32*,-6
C=CCn1c(C)cc(C(=O)CSc2nnc(Cc3ccccc3)o2)c1C,-3,12,.,-4,.,88*
CC=Cc1ccc2n(c1=O)C[C@@H]1[C@@H](CO)[C@H](C(=O)NCCc3cn(C)cn3)[C@H]2N1C(=O)CC (mixture of isomers),.,-1,.,.,.,.
SMILES,A3A deaminase,esBAF inh,MITF TRPM1 HTS,APOBEC3G inh,Wnt act,PHOSPHO1 block
O=C(COC(=O)c1cccc(-n2cnnn2)c1)c1ccccc1,-1,-2,11,-6,1,23
CCCCc1c(-c2ccccc2OC)ncn1C(C)c1ccc(Cl)cc1 (stereo not given),.,.,.,.,-1,.
COc1ccc(OC)c(S(=O)(=O)N2CCN(CC(O)CN3CCOCC3)CC2)c1 (stereo not given),-1,-13,2,-3,-1,.
CCOC(=O)c1cc(OCC)c2c(ccc3ccccc32)n1,.,-10,.,.,111*,.
COc1ccc(-c2ccc(C(=O)Nc3ccc(NC(C)=O)cc3)c3occc23)c(C)c1,.,-3,.,.,-3,.
O=C(Nc1ccc(O)c2c(=O)cc(-c3ccccc3Cl)oc12)c1ccc(Cl)c(Cl)c1,-4,51*,-5,-12,-6,13
Cc1occc1-c1nnc(SCC(=O)c2ccc(F)cc2)n1Cc1ccco1,2,4,11,-3,.,-10
C[C@@H]1CN([C@@H](C)CO)C(=O)c2cc(-c3cccnc3)cnc2O[C@@H]1CN(C)C(=O)Nc1ccc(C(F)(F)F)cc1,.,3,.,.,.,.
CCOc1ccc2nc(-c3ccccc3)[nH]c2c1,-5,-36,.,-6,.,18
CCOC(=O)c1sc2nc(-c3cccnc3)ccc2c1N,1,.,77,-7,52*,24
COc1ccc(NC(=O)NC2CCCCCCC2)cc1,-3,53*,59,-8,6,-10
O=C1NC(=S)NC1=Cc1ccc(Cl)cc1Cl,.,4,-5,.,-1,.
O=C(NCC[C@H]1CC[C@@H](NC(=O)C2CC2)[C@H](CO)O1)c1cnccn1,.,1,.,.,.,.
O=C1CCN(Cc2ccccc2)C=C1c1ccc2ccccc2c1,-6,63*,51,-7,44*,.
O=C(Nc1ccc(Br)cc1)N1CCc2ccccc2C1,0,.,60,-5,20,26
CCOc1ccccc1-c1n[nH]c(=S)o1,-7,-2,-12,-4,.,100*
O=C1/C(=C/c2cccs2)SC(=S)N1CCC(=O)N1CCCCC1CCO (stereo not given),-1,60*,35,3,9,-9
COc1cccc(Nc2nc(-c3ccc4c(c3)OCCO4)cs2)c1,-2,.,87*,-3,.,46
Cc1ccc(NC(=O)c2ccc3ccccc3n2)cc1S(=O)(=O)N(C)C,7,83*,119*,-1,43*,52
CCC(=O)Nc1nc(-c2ccc3c(c2)CC(C)N3S(C)(=O)=O)cs1 (stereo not given),1,54*,35,-3,7,32
Cc1ccc(C(=O)Nc2ncccc2S(=O)(=O)c2ccccc2)cc1,.,113*,100*,.,20,.
CCOc1cc(CNS(=O)(=O)c2ccc3c(c2)CC(=O)N3C)cc(OCC)c1OCC,-1,-5,-3,-3,-2,65*
Clc1cccc(OCc2nnc(-c3ccccc3Br)o2)c1,3,31,56,2,9,6
O=C(CSc1ccc(-c2nc3ccccc3[nH]2)cn1)Nc1ccc2c(c1)OCCO2,1,46*,146*,6,.,10
O=[N+]([O-])c1ccc(NN=Cc2cccc([N+](=O)[O-])c2)cc1,.,22,10,.,5,.
[O-]/[N+](=C/c1ccc(F)cc1)c1ccc(Cl)cc1,0,.,50,-4,.,-7
CNC[C@@H]1OCCCC[C@@H](C)Oc2ccc(NC(=O)NC3CCCCC3)cc2C(=O)N([C@H](C)CO)C[C@@H]1C,.,0,.,.,.,.

# From PubChem
